{"source": "PubChem BioAssay AID588651", "about": "(The Scripps Research Institute Molecular Screening Center, 2011)", "note": "A number with no mark means an inactive call. No stated cut-off is given here; in the data, active means inhibition above about 65%; inactive means the rest.", "data": [{"tested_on": "Fam108b", "assay": "Fam108b inhibition by ABPP, late-stage follow-up, biochemical, gel-based ABPP, recombinant soluble Fam108b, HTS hits, complex proteome (AID 588651);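 further: Fam108b spiked into mouse brain membrane proteome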", "details": "FP-rhodamine labeling in proteome, at 20 µM, hits give high values", "units": {"inhibition": "%"}, "values": [{"smiles": "C[n+]1c(-c2ccccc2)c2cc(N)ccc2c2ccc(N)cc21", "inhibition": 0}, {"smiles": "NC(Cc1cc(O)c(O)cc1O)C(=O)O", "note": "(stereo not drawn)", "inhibition": 0}, {"smiles": "Cc1ccccc1N1C(=O)/C(=C/c2ccco2)C(=O)NC1=S", "inhibition": 0}]}]}
